Reference: PubChem BioAssay (NCATS)
Records with an inconclusive call do not appear. A number with no mark means an inactive call. Activity calls are given as the source filed them. Calls follow the shape of the dose curve; as a rule, active = well fitted cell-killing curve with a large enough effect; inconclusive = small, poorly fitted or top-dose-only effect, or effect the other way; inactive = no such curve, though single readings can be large or run the other way.

assay: Quantitative High-Throughput drug screen in 47 multiple myeloma cell lines against the NCATS MIPE library collection: EJM_DSMZ cell viability assay (AID 1918926; also: nearly all actives have a fitted effect of over 30% in size;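 as to viability, % of control: 100% = DMSO-only wells and 0% = media-only wells without cells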); details: EJM myeloma cell viability, CellTiter-Glo ATP, 48 h; series mostly up to 45.8 µM; viability, % of control: at the top concentration
Outline: (§1)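 Relative luminescence from CellTiter-Glo served as the viability signal, referenced to DMSO-treated (100%) and cell-free medium (0%) controls. Treatment lasted 48 hours at 37C with 500 cells per well.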
Potency is read from the fitted curve at half-maximal effect.

Row | SMILES | Potency | viability, % of control [%]
1 | Cc1ccccc1C(=O)c1ccc(Nc2ccc(Br)cc2N)cc1Cl | 14.8 µM (active) | 
2 | CC(C)(O)CC(=O)NCCn1ccc2ncnc(Nc3ccc(Oc4cccc(C(F)(F)F)c4)c(Cl)c3)c21 | 1.87 µM (active) | 
3 | Cc1nc2c([nH]1)CCN(C(=O)c1ccc(NC(=O)c3ccccc3-c3ccccc3)cc1)c1ccccc1-2 |  | 89.2
4 | C[C@@H](N)c1ccc(C(=O)Nc2ccnc3[nH]ccc23)cc1 | 23.5 µM (active) | 
5 | CN1c2ccccc2C(=O)N2CCc3c([nH]c4ccccc34)C21 (configuration not stated) |  | 103

assay: Quantitative High-Throughput drug screen in 47 multiple myeloma cell lines against the NCATS MIPE library collection: AMO1_DSMZ cell viability assay (AID 1918927; also: nearly all actives have a fitted effect of over 30% in size;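 as to viability, % of DMSO: 100% = DMSO only wells and 0% = cell-free media only wells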); details: AMO1 myeloma cells viability, CellTiter-Glo ATP luminescence, 48 h; series mostly up to 45.8 µM; viability, % of DMSO: at the top concentration
Outline: as §1

Row | SMILES | Potency | viability, % of DMSO [%]
6 | Cc1cc(CS(=O)(=O)c2ccccc2)cc(OCc2ccc(CN3CCC[C@H]3CO)cc2)c1 | 14.8 µM (active) | 
7 | COc1nccc(-c2c(-c3ccc(F)cc3)ncn2C2CCNCC2)n1 |  | 134
8 | OC(c1cc(C(F)(F)F)nc2c(C(F)(F)F)cccc12)C1CCCCN1 (configuration not stated) | 18.7 µM (active) | 
9 | COc1cc(CNC(=O)CCCCC=CC(C)C)ccc1O |  | 102
10 | CN1[C@H]2CC[C@H]1CC(OC(=O)c1c[nH]c3ccccc13)C2 (some centres not stated) |  | 106
11 | CCCCOCCOc1nc(-c2ccc(C(=O)O)c(F)c2)sc1C |  | 108
12 | COc1nc(C)cnc1NS(=O)(=O)c1cccnc1-c1ccc(-c2nnco2)cc1 |  | 121
13 | CC[C@H](CC#N)OC(=O)N[C@@H](C)c1cccc(NC(=O)Nc2ccc(-c3cnco3)c(OC)c2)c1 | 0.418 µM (active) | 
14 | COc1cc(C=CC(=O)O)ccc1O |  | 101
15 | O=C(CC12CC3CC(CC(C3)C1)C2)Nc1cccc2nc(NCCNCCO)ccc12 | 20.9 µM (active) | 
16 | N#Cc1ccc(Oc2ccc3c(c2)COB3O)cc1 | 20.9 µM (active) | 
17 | O=C1Nc2ccc(I)cc2C1=Cc1cc(Br)c(O)c(Br)c1 | 16.6 µM (active) | 
18 | NC1(C(=O)N[C@@H](CCO)c2ccc(Cl)cc2)CCN(c2ncnc3[nH]ccc23)CC1 | 1.87 µM (active) | 
19 | Cc1cn([C@@H]2C[C@@H](O)[C@H](CO)O2)c(=O)[nH]c1=O |  | 84.6
20 | CN(C)CCOc1ccc(C(=C(CCCl)c2ccccc2)c2ccccc2)cc1 |  | 109
21 | CC(C)n1c(C=C[C@H](O)C[C@H](O)CC(=O)O)c(-c2ccc(F)cc2)c2ccccc21 | 16.6 µM (active) | 
22 | CN[C@@H]1[C@@H](O)[C@@H](O[C@@H]2[C@@H](O)[C@H](O[C@H]3O[C@H](CN)[C@@H](O)[C@H](O)[C@@H]3O)[C@@H](N)C[C@@H]2NC(=O)[C@@H](O)CN)OC[C@]1(C)O |  | 126
23 | CC(C)Oc1cc(Nc2nc(N[C@@H](C)c3ccc(F)cn3)ncc2Cl)[nH]n1 | 18.7 µM (active) | 
24 | COc1ccc(Cn2ccc3ccc(C(=O)NO)cc32)cc1 | 16.6 µM (active) | 
25 | Cc1ccccc1C(=O)c1ccc(Nc2ccc(Br)cc2N)cc1Cl | 0.833 µM (active) | 
26 | CC(C)(O)CC(=O)NCCn1ccc2ncnc(Nc3ccc(Oc4cccc(C(F)(F)F)c4)c(Cl)c3)c21 | 16.6 µM (active) | 
27 | Cc1nc2c([nH]1)CCN(C(=O)c1ccc(NC(=O)c3ccccc3-c3ccccc3)cc1)c1ccccc1-2 | 18.7 µM (active) | 
28 | C[C@@H](N)c1ccc(C(=O)Nc2ccnc3[nH]ccc23)cc1 | 23.5 µM (active) | 
29 | CN1c2ccccc2C(=O)N2CCc3c([nH]c4ccccc34)C21 (configuration not stated) |  | 114

assay: Quantitative High-Throughput drug screen in 47 multiple myeloma cell lines against the NCATS MIPE library collection: ARP1_JJKsccF8 cell viability assay (AID 1918928; also: nearly all actives have a fitted effect of over 40% in size); details: ARP1 myeloma cells viability, CellTiter-Glo ATP, 48 h; series mostly up to 45.8 µM; viability: at the top concentration
Outline: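 Luminescence from CellTiter-Glo, taken after 5 min at room temperature, reports cellular ATP as viability. Cells (500 per well) had been treated 48 h at 37 °C with MIPE 4.0 compounds, scaled between DMSO and medium-only controls.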

Row | SMILES | Potency | viability [%]
30 | CO[C@H]1/C=C\O[C@@]2(C)Oc3c(C)c(O)c4c(O)c(c(C=NN5CCN(C6CCCC6)CC5)c(O)c4c3C2=O)NC(=O)C(C)=CC=C[C@H](C)[C@H](O)[C@@H](C)[C@@H](O)[C@@H](C)[C@H](OC(C)=O)[C@H]1C | 10.5 µM (active) | 
31 | CC(C)(CO)[C@@H](O)C(=O)NCCC(=O)O | 1.66 µM (active) | 
32 | CC1(C)[C@H]2CC[C@]3(C)[C@@H](C(=O)C=C4[C@@H]5C[C@@](C)(C(=O)O)CC[C@]5(C)CC[C@]43C)[C@@]2(C)CC[C@@H]1O |  | 85.3
33 | CCN(CC)CCCCNc1nc2cc(Cl)c(Cl)cc2nc1-c1ccc(-c2cccs2)s1 | 7.43 µM (active) | 
34 | CN(C)CC[C@H](CSc1ccccc1)Nc1ccc(S(=O)(=O)NC(=O)c2ccc(N3CCN(Cc4ccccc4-c4ccc(Cl)cc4)CC3)cc2)cc1[N+](=O)[O-] | 13.2 µM (active) | 
35 | COC(=O)Nc1ccc(-c2nc(N3CCOCC3)c3cnn(C4CCN(C(=O)OC)CC4)c3n2)cc1 | 0.662 µM (active) | 
36 | CN[C@@H](C)[C@H]1[C@H](O)C[C@@]2(C)[C@@H]3CC[C@H]4C(C)(C)[C@@H](NC)CC[C@@]45C[C@@]35CC[C@]12C | 23.5 µM (active) | 
37 | CC1=C(C(=O)Nc2cc3cn[nH]c3cc2F)C(c2ccc(C(F)(F)F)cc2)CC(=O)N1 (configuration not stated) |  | 110
38 | CC(=O)NCCC(=O)N[C@@H](CCC(N)=O)C(=O)N[C@@H](CO)C(=O)N[C@@H](CCC(N)=O)C(=O)N[C@@H](CCC(N)=O)C(=O)N[C@H](C(=O)N[C@@H](Cc1ccccc1)C(=O)N[C@]1(C)CCCCCCC=CCCC[C@@](C)(C(=O)N[C@@H](CCC(N)=O)C(=O)N[C@@H](CC(N)=O)C(N)=O)NC(=O)[C@H](CC(C)C)NC(=O)[C@H](CC(C)C)NC(=O)[C@@H](CCCNC(=N)N)NC(=O)[C@H](Cc2c[nH]c3ccccc23)NC(=O)[C@H](CC(C)C)NC(=O)[C@H](CC(N)=O)NC1=O)[C@H](C)O | 20.9 µM (active) | 
39 | CS(=O)(=O)c1ccc(C2=C(c3ccccc3)C(=O)OC2)cc1 |  | 99.9
40 | CCC(c1ccc(O)cc1)C(CC)c1ccc(O)cc1 (configuration not stated) | 7.43 µM (active) | 
41 | CN1CC(=O)N2C(Cc3c([nH]c4ccccc34)[C@H]2c2ccc3c(c2)OCO3)C1=O (some centres not stated) |  | 104
42 | CCCCC(C)(C)[C@H](O)C=C[C@H]1[C@H](O)CC(=O)[C@H]1CC=CCCCC(=O)O | 23.5 µM (active) | 
